# Records with an inconclusive call do not appear. A call without a number means that no potency is given here. A number with no mark means an inactive call. The source made the active and inactive calls. Calls follow the shape of the dose curve; as a rule, active = well fitted curve in the direction sought with a large enough effect in the repeat runs; inconclusive = weak or mixed curves; inactive = no such curve, though single readings can be large; an effect the other way counts as inactive or inconclusive.
# Legend:
# [1] = target: Cytochrome P450 2C9 (Homo sapiens) (UniProt P11712); test: Cytochrome P450 Family 2 Subfamily C Member 9 (CYP2C9) small molecule antagonists: luciferase reporter qHTS assay (AID 1671198); settings: P450-Glo CYP2C9 enzyme assay, luciferin luminescence; series mostly up to 115 µM
# Chain of Cytochrome P450 2C9 (Homo sapiens) (P11712 whole entry, looked up): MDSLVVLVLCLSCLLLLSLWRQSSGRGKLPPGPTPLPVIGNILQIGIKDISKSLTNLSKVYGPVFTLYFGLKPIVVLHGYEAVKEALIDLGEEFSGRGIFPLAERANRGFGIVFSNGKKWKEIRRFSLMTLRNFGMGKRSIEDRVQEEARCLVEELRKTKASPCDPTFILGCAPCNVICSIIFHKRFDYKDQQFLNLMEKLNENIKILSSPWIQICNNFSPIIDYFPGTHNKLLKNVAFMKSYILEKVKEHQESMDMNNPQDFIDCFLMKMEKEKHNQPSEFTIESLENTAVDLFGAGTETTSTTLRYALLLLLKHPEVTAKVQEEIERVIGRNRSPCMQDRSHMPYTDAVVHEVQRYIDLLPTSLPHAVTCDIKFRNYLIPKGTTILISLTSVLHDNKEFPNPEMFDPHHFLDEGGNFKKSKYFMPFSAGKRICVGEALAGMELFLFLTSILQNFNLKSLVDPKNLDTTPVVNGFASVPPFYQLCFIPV
# Outline: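 Enzyme-substrate mix preincubated with compound 10 min at room temperature; reaction started with NADPH regeneration solution, 1 h 37C. Luminescent luciferin product read after 20 min detection reagent.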
# [2] = target: Cytochrome P450 1A2 (Homo sapiens) (UniProt P05177); test: Cytochrome P450 Family 1 Subfamily A Member 2 (CYP1A2) small molecule antagonists: luciferase reporter qHTS assay (AID 1671199); settings: P450-Glo CYP1A2 enzyme, luciferin luminescence, 1 h; series mostly up to 53 µM
# Chain of Cytochrome P450 1A2 (Homo sapiens) (P05177 whole entry, looked up): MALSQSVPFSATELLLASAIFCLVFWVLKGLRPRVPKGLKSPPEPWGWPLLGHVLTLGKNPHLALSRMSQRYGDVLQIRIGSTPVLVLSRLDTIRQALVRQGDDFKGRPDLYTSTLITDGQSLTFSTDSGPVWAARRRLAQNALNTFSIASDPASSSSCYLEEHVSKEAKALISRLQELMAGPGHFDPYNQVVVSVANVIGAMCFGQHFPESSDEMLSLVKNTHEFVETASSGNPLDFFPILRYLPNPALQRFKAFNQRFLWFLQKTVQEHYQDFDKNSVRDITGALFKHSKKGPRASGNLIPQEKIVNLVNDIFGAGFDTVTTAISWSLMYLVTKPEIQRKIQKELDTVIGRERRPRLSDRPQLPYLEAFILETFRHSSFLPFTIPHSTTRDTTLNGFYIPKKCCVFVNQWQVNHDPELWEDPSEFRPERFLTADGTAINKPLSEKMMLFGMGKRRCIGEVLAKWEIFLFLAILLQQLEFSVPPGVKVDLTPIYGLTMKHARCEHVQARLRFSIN
# Outline: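 P450-Glo CYP1A2, 1536-well qHTS: enzyme/proluciferin substrate + cpd (DMSO), 10 min RT; NADPH regen, 1 h RT; detection reagent, 20 min; luminescence, RLU.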
# [3] = target: Voltage-gated inwardly rectifying potassium channel KCNH2 (Homo sapiens) (UniProt Q12809); test: Human Ether-a-go-go-Related Gene (hERG) channel small molecule antagonists: fluorescence cell-based qHTS assay (AID 1671200); settings: hERG-U2OS cells, FluxOR thallium flux fluorescence; series mostly up to 76.8 µM;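 as to activity change, negative = inhibition: hERG-expressing U2OS cells given a thallium stimulus after FluxOR II dye loading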
# Chain of Voltage-gated inwardly rectifying potassium channel KCNH2 (Homo sapiens) (Q12809 whole entry, looked up): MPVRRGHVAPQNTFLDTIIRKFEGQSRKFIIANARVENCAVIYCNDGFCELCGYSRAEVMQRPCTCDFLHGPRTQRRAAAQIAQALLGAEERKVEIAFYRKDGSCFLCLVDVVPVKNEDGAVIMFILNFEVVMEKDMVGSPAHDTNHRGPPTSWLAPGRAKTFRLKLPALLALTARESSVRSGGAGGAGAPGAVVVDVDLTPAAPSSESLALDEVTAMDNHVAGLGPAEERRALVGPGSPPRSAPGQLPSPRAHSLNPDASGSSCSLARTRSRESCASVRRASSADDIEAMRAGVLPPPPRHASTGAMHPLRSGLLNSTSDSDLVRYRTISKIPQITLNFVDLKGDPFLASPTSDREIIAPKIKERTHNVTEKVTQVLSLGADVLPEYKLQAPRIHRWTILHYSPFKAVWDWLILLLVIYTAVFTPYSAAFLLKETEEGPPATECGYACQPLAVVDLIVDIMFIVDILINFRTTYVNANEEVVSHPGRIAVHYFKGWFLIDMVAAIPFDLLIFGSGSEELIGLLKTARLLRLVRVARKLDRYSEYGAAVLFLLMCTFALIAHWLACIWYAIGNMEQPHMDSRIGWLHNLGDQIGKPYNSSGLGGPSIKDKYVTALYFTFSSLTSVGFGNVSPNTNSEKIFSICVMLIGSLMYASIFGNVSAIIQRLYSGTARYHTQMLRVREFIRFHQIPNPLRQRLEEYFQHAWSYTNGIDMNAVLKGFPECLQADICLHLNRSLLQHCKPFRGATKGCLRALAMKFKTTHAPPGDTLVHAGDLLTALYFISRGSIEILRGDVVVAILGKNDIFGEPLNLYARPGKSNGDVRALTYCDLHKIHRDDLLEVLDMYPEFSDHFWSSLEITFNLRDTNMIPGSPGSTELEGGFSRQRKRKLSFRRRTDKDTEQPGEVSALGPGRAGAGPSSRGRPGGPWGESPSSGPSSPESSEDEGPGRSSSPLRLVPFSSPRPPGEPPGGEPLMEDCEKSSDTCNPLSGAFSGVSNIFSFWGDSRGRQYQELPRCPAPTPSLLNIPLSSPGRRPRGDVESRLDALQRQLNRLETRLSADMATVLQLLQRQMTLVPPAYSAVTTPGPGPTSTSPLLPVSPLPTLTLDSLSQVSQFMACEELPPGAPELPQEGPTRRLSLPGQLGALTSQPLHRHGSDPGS
# Outline: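 First, 1000 cells per well are seeded and cultured overnight at 37 C. Next, FluxOR II dye is loaded for 1 h at room temperature, protected from light. After 10 more minutes, stimulus is added and fluorescence is read.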
# [4] = target: Cytochrome P450 3A4 (Homo sapiens) (UniProt P08684); test: Cytochrome P450 Family 3 Subfamily A Member 4 (CYP3A4) small molecule antagonists: luciferase reporter qHTS assay (AID 1671201); settings: P450-Glo CYP3A4 enzyme, luciferin luminescence, 1 h; series mostly up to 115 µM
# Chain of Cytochrome P450 3A4 (Homo sapiens) (P08684 whole entry, looked up): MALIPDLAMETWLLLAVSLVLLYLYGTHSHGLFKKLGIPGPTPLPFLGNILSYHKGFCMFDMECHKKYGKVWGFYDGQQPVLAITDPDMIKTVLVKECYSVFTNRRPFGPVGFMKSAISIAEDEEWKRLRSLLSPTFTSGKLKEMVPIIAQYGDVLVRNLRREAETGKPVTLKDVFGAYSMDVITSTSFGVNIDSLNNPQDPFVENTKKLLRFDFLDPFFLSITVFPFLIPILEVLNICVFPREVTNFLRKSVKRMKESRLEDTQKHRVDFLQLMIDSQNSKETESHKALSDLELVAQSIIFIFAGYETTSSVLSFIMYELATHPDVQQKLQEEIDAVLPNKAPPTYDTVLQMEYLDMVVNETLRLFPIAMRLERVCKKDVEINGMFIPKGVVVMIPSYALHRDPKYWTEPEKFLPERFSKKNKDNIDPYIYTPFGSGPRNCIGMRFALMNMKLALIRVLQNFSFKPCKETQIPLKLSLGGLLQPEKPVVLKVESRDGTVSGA
# Outline: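 Enzyme and proluciferin substrate are mixed with test chemicals for 10 min, then NADPH regeneration system drives turnover for 1 h at room temperature. A detection reagent halts the reaction; luminescence after 20 min gives relative activity.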
# Also: nearly all actives have a fitted effect of over 50% in size.
# Potency is read from the fitted curve at half-maximal effect.
Structure (SMILES),Potency [1],Potency [2],Potency [3],Potency [4],"activity change, negative = inhibition [1]","activity change, negative = inhibition [2]","activity change, negative = inhibition [3]","activity change, negative = inhibition [4]"
O=C(OCCCCCCOC(=O)c1ccccc1)c1ccccc1,7.96 µM (active),3.17 µM (active),inactive,inactive,–,–,–,–
O=C(O)c1ccc(S(=O)(=O)O)cc1C(=O)O,inactive,inactive,inactive,inactive,–,–,–,–
NC(N)=NCCC[C@H](N)C(=O)O,–,–,–,–,10.6% [at 10.5 µM],1.33% [at 10.5 µM],5.88% [at 6.97 µM],0.752% [at 10.5 µM]
CCn1cc(C(=O)O)c(=O)c2cnc(N3CCNCC3)nc21,inactive,inactive,inactive,inactive,–,–,–,–
Cc1cc(C(=O)O)ccc1[N+](=O)[O-],inactive,40 µM (active),inactive,inactive,–,–,–,–
COC(C)(C)CCO,inactive,inactive,inactive,inactive,–,–,–,–
C[N+](C)(C)CCOC(=O)CCC(=O)OCC[N+](C)(C)C,inactive,inactive,inactive,inactive,–,–,–,–
CC1(c2ccccc2)OC(C(=O)O)=CC1=O (configuration not stated),inactive,inactive,inactive,inactive,–,–,–,–
O=C1CCC(=O)O1,inactive,inactive,inactive,inactive,–,–,–,–
CCC(Cl)CCC(Cl)C(Cl)CC(Cl)C(Cl)C(Cl)CCl (configuration not stated),inactive,inactive,inactive,inactive,–,–,–,–
CC1CCC(=O)C1=O (configuration not stated),inactive,inactive,inactive,inactive,–,–,–,–
CNC(=O)CN(CCN(CCN(CC(=O)[O-])CC(=O)NC)CC(=O)[O-])CC(=O)[O-].O.[Gd+3],inactive,inactive,inactive,inactive,–,–,–,–
O=[N+]([O-])c1ccc2[nH]ncc2c1,inactive,31.7 µM (active),inactive,inactive,–,–,–,–
c1cc(CCCc2ccncc2)ccn1,5.64 µM (active),1.78 µM (active),inactive,1 µM (active),–,–,–,–
CCOc1ccc(N=Nc2ccc(/C=C/c3ccc(N=Nc4ccc(OCC)cc4)cc3S(=O)(=O)O)c(S(=O)(=O)O)c2)cc1,inactive,27.8 µM (active),inactive,inactive,–,–,–,–
C=C1C(=C/C=C2\CCC[C@]3(C)[C@@H]([C@H](C)/C=C/[C@@H](O)C4CC4)CC[C@@H]23)C[C@@H](O)C[C@@H]1O,15.5 µM (active),inactive,inactive,inactive,–,–,–,–
Cn1c(=O)cc(Oc2ccc(F)cc2F)c2cnc(NCC(C)(C)O)nc21,56.4 µM (active),28.3 µM (active),inactive,inactive,–,–,–,–

Structure (SMILES),Potency [1],Potency [2],Potency [3],Potency [4],"activity change, negative = inhibition [1]","activity change, negative = inhibition [2]","activity change, negative = inhibition [3]","activity change, negative = inhibition [4]"
CN(C)CCN(Cc1ccsc1)c1ccccn1,inactive,inactive,inactive,inactive,–,–,–,–
O=C1OC(CN2CCOCC2)CN1/N=C/c1ccc([N+](=O)[O-])o1 (configuration not stated),inactive,inactive,inactive,inactive,–,–,–,–
CCNc1cc(O)ccc1C,9.92 µM (active),12.5 µM (active),inactive,9.92 µM (active),–,–,–,–
CN(C)c1ccc(CCO)cc1,19.9 µM (active),35.4 µM (active),inactive,inactive,–,–,–,–
C=CCOc1ccccc1OCC(O)CNC(C)C (configuration not stated),inactive,10.2 µM (active),inactive,inactive,–,–,–,–
COc1cc2nc(N(C)CCCNC(=O)C3CCCO3)nc(N)c2cc1OC (configuration not stated),inactive,inactive,inactive,inactive,–,–,–,–
CN1CCN(C(c2ccccc2)c2ccccc2)CC1,inactive,inactive,inactive,inactive,–,–,–,–
C=C(C)C(=O)OCC,inactive,inactive,inactive,inactive,–,–,–,–
C1CCCNCCC1,inactive,inactive,inactive,inactive,–,–,–,–
COc1ccc(C)cc1[N+](=O)[O-],inactive,10.2 µM (active),inactive,36.1 µM (active),–,–,–,–
O=C(O)C1(C(=O)O)CCC1.[NH2-].[NH2-].[Pt+2],8.71 µM (active),13.8 µM (active),inactive,inactive,–,–,–,–
O=S(=O)(Oc1ccc(Cl)cc1)c1ccccc1,31.7 µM (active),5.64 µM (active),inactive,inactive,–,–,–,–
CC(C)(C)Cl,inactive,inactive,inactive,inactive,–,–,–,–
CCOC(=O)NCCOc1ccc(Oc2ccccc2)cc1,20 µM (active),11.2 µM (active),43.6 µM (active),inactive,–,–,–,–
O=C(O)CNCC(=O)O,–,–,–,–,-0.595% [at 10.5 µM],-1.26% [at 10.5 µM],4.26% [at 6.97 µM],0.283% [at 10.5 µM]
CCc1cc(C2=C(C(=O)O)N(c3ccccc3C(F)(F)F)S(=O)(=O)c3ccccc32)cc2c1OCO2,11.1 µM (active),inactive,inactive,2.79 µM (active),–,–,–,–
